Measured values from PubChem BioAssay.
Activity calls are given as the source filed them.

How the values were obtained:
Albumin (Bos taurus) = Albumin (Bos taurus) (UniProt P02769); test: bovine serum albumin binders on microarray, profiling panel, artefact control for SMM control protein annotation, biochemical, small-molecule microarray, Alexa647 label, 635/667 nm fluorescence (AID 1118); details: BSA-A647 binding, fluorescence 635 nm, higher = more signal;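 note: score merges 667 nm emission intensity and signal-to-noise per printed compound spot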
[1] = small-molecule microarray binders of probe aXIP, primary screen, biochemical, NeuroSMM set, 635/667 nm fluorescence (AID 1119); details: higher = more signal, called active from +8 up or from −8 down;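 note: probe is the protein aXip251-270 applied at 1 µg/mL to compound-printed slides; binding of probe to printed compounds measured as 667 nm fluorescence plus signal to noise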
[2] = small-molecule binders of probe aNOTCH3, primary screen, biochemical, small-molecule microarray, 635/667 nm fluorescence (AID 1120); details: higher = more signal;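 note: probe is a biotin-tagged antibody raised against NOTCH3 rather than NOTCH3 protein; score merges spot fluorescence near 667 nm with spot signal to noise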
[3] = small-molecule binders of probe aNOTCH2, primary screen, biochemical, small-molecule microarray, 635/667 nm fluorescence (AID 1121); details: higher = more signal;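 note: score merges feature fluorescence read at 667 nm with its signal to noise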
[4] = molecular target: Carbonic anhydrase 2 (Homo sapiens) (UniProt P00918); test: CAII small-molecule binders, profiling panel, biochemical, small-molecule microarray, Alexa647-labelled CAII (AID 1122); details: CAII-A647 binding fluorescence, higher = more signal
[5] = COS7 lysate on small-molecule microarray, probe aHis, 635 nm (AID 1123); details: COS7 cell lysate, fluorescence, higher = more signal;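 note: z-score combines 667nm fluorescence intensity with signal-to-noise per printed compound spot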
[6] = compound binding in COS7 lysate, probe aLAP1, primary screen, cell lysate, small-molecule microarray (AID 1124); details: probe aLAP1, fluorescence, higher = more signal;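 note: lysate comes from COS7 cells expressing LAP1 and is applied at 0.3 µg/mL; score merges spot fluorescence near 667 nm with signal-to-noise over triplicate slides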
Sam68 (KHDRBS1) = test: Sam68 small-molecule binders, primary screen, biochemical, small-molecule microarray, 635 nm fluorescence (AID 1125); details: small-molecule microarray binding, higher = more signal;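 note: score merges 667 nm channel intensity with signal to noise over triplicate slides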
[7] = test system: Chordin-like protein 2 (CHRDL2); test: CHRDL2 small-molecule binders, primary screen, biochemical, small-molecule microarray, 635 nm fluorescence (AID 1126); details: small-molecule microarray binding, fluorescence 635 nm; higher = more signal;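 note: printed compound slides probed with Chrdl2 protein at 4 µg/mL for 1 h at 4 C; score merges 667 nm emission intensity with signal to noise over three replicate slides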
[8] = molecular target: Concanavalin-A (Canavalia ensiformis) (UniProt P02866); test: ConA small-molecule binders, primary screen, artefact control for SMM control protein annotation, biochemical, small-molecule microarray, Alexa647 label, 635 nm (AID 1127); details: ConA-A647 binding fluorescence, higher = more signal;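 note: z combines 667 nm emission intensity with signal-to-noise across three replicate slides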
Concanavalin-A (Canavalia ensiformis), sequence (P02866 whole entry, looked up): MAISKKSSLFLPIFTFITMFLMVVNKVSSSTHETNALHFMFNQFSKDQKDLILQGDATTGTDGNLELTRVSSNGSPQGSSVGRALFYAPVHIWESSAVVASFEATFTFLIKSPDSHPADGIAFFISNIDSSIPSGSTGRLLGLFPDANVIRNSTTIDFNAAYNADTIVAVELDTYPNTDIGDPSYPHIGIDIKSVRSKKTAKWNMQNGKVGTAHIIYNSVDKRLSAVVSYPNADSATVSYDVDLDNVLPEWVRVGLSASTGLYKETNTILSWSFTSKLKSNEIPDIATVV

Albumin (Bos taurus), sequence (P02769 whole entry, looked up): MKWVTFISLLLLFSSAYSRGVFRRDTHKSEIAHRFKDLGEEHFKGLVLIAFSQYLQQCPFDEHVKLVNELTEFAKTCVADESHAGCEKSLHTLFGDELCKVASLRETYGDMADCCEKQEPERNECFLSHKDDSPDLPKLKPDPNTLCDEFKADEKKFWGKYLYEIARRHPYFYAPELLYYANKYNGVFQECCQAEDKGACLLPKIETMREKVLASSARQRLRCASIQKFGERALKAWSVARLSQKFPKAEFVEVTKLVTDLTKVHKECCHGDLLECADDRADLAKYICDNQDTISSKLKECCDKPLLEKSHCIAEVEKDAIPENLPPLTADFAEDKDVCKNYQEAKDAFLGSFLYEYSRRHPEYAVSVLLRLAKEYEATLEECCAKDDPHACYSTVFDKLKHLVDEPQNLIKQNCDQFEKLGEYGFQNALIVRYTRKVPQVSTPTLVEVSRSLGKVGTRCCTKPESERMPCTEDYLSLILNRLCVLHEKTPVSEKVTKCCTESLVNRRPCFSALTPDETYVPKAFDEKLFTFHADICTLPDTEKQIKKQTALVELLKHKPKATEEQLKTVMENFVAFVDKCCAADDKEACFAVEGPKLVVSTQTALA

Row | SMILES | composite z-score (Albumin (Bos taurus)) | composite Z-score [1] | composite z-score [2] | composite z-score [3] | composite z-score [4] | composite z-score [5] | composite z-score [6] | composite z-score (Sam68 (KHDRBS1)) | composite z-score [7] | composite z-score [8]
1 | C=CCC(OC(C)=O)[C@@H]1[C@@H](N(Cc2ccc(-c3cccc(C(F)(F)F)c3)o2)C(=O)Cc2ccc(OC)cc2)c2cc(OCCCO)ccc2N1C(=O)Cc1ccc2ccccc2c1 (stereo not given in full) | 0.315 | -0.0998 (inactive) | -0.158 | -0.14 | -0.121 | 0.631 | -0.31 | -0.0204 | -0.0929 | -0.0477
2 | CC(C)[C@H]1NC(=O)[C@@]23C(=O)N[C@@H](Cc4ccccc4)C2[C@H](C)[C@@]2(C)O[C@H]2C3/C=C/CCC/C=C/CNC(=O)[C@H](Cc2ccccc2)NC1=O (stereo not given in full) | 0.347 | -0.0159 (inactive) | -0.213 | -0.131 | 0.427 | 0.892 | -0.0328 | 0.86 | 0.213 | -0.464
3 | O=C1O[C@H](c2ccccc2)[C@H](c2ccccc2)N2[C@H]1[C@@H](C(=O)O)[C@]1(C(=O)Nc3ccc(C#CC4(O)CCCCCC4)cc31)[C@H]2c1ccc(O)cc1 | 0.143 | 0.25 (inactive) | -0.15 | -0.0999 | 0.811 | 0.609 | 0.0189 | 0.553 | 0.224 | 0.437
4 | COC(=O)[C@@]1(Cc2ccccc2)[C@H]2c3cc(C(=O)N4CCCC4)n(CCSCCO)c3C[C@H]2CN1C(=O)c1ccccc1 | 1.05 | -0.176 (inactive) | 0.543 | 0.187 | 0.841 | 3.57 | 1.22 | 1.12 | -0.997 | 0.554
5 | C=CCC(OC(C)=O)[C@@H]1[C@@H](N(Cc2cccc3ccccc23)C(=O)Cc2ccc(F)cc2)c2cc(OCCCO)ccc2N1C(=O)c1ccc(-c2ccccc2)cc1 (stereo not given in full) | 0.621 | -0.248 (inactive) | 0.0847 | 0.054 | -0.119 | 0.644 | 0.505 | -0.738 | -0.335 | -1.6
6 | C=CC1c2cc(O)c(OC)cc2CCN1Cc1ccc([N+](=O)[O-])o1 (stereo not given) | 0.576 | 0.402 (inactive) | 0.136 | -0.0708 | 0.847 | 2.05 | 1.1 | 0.358 | -0.807 | 0.103
7 | COCCCNC(=O)[C@@]1(Sc2ccc(C)cc2)CC(=O)N(C(C)C)[C@@H]1c1ccc(CO)cc1I | -0.622 | 0.525 (inactive) | 0.0062 | -0.164 | 0.763 | 1.4 | 0.427 | 0.462 | -0.825 | 0.413
8 | CN1C=C(C(=O)OCCS(C)(=O)=O)C(C(=O)OCCS(C)(=O)=O)=CC(c2ccc(CO)cc2)=CC1c1cccs1 (stereo not given) | 0.232 | 0.142 (inactive) | 0.0026 | -0.0936 | 0.812 | 0.848 | 0.279 | 0.645 | 0.318 | 0.64
9 | COCCOC(=O)N1C(=O)[C@@]2(c3cc(C#CCNC(N)=O)ccc31)[C@H](c1ccc(O)cc1)N1[C@H](c3ccccc3)[C@H](c3ccccc3)OC(=O)[C@H]1[C@@H]2C(=O)N1CCN(c2ncccn2)CC1 | 0.678 | 0.529 (inactive) | 0.344 | -0.175 | 0.506 | 2.41 | 0.566 | 1.27 | 0.279 | 1.1
10 | C=CCC(OC(C)=O)[C@@H]1[C@@H](N(Cc2cccc3ccccc23)C(=O)c2cccc3ccccc23)c2cc(OCCCO)ccc2N1C(=O)c1ccc2ccccc2c1 (stereo not given in full) | 0.0949 | 0.128 (inactive) | 0.0676 | -0.0883 | 0.206 | -0.203 | -0.225 | -0.047 | 0.0526 | -0.0264
11 | COc1ccc([Si](C)(C)[C@@H]2[C@@H](CC(=O)N3Cc4ccccc4C[C@H]3CO)O[C@]3(C(=O)N(c4ccccc4)c4ccccc43)[C@H]2C)cc1 | -0.104 | 8.06 (active) | 0.146 | 0.0018 | 0.429 | 1.21 | 0.339 | 1.3 | 0.943 | 0.869
12 | O=C1O[C@H](c2ccccc2)[C@H](c2ccccc2)N2[C@H]1[C@@H](C(=O)Nc1nc3ccccc3s1)[C@]1(C(=O)Nc3ccc(C#CC4=CCCCC4)cc31)[C@H]2c1ccc(O)cc1 | 0.658 | 0.156 (inactive) | 0.278 | -0.117 | 0.185 | 2.16 | -0.0648 | 1.3 | -0.12 | 0.973
13 | CC(C)[Si]1(C(C)C)OCc2cc(-c3ccc(-c4ccc(Cl)c(Cl)c4)o3)nc(CCc3ccccc3)c21 | -0.176 | 0.182 (inactive) | -0.0362 | -0.171 | 0.384 | 0.587 | 0.112 | -0.0975 | 0.0164 | -0.843
14 | C=CCC(OC(C)=O)[C@@H]1[C@@H](N(Cc2cc3ccccc3o2)C(=O)c2ccc(-c3ccccc3)cc2)c2cc(OCCCO)ccc2N1C(=O)Cc1ccc(OC)cc1 (stereo not given in full) | 0.0787 | 0.443 (inactive) | -0.0189 | -0.14 | -0.284 | 0.401 | -0.237 | 0.0416 | 0.186 | 0.444
15 | NC(=O)N1C(=O)C2C(C1=O)C1C=C(CCCO)C2C(C2CC2)N1Cc1cccc(OC(F)(F)F)c1 (stereo not given) | 0.858 | 0.547 (inactive) | -0.349 | -0.179 | 0.653 | 0.518 | -0.0171 | 0.588 | -0.489 | 0.221
16 | COCCOC(=O)N1C(=O)[C@@]2(c3cc(C#CCC(C(=O)OC)C(=O)OC)ccc31)[C@H](C(=O)NC[C@H](O)c1ccccc1)[C@H]1C(=O)O[C@H](c3ccccc3)[C@H](c3ccccc3)N1[C@@H]2c1ccc(OCCO)cc1 | 0.45 | 1.02 (inactive) | 0.0899 | -0.099 | 0.521 | 1.66 | 0.257 | 1.3 | 1.13 | 1.14

Row | SMILES | composite z-score (Albumin (Bos taurus)) | composite Z-score [1] | composite z-score [2] | composite z-score [3] | composite z-score [4] | composite z-score [5] | composite z-score [6] | composite z-score (Sam68 (KHDRBS1)) | composite z-score [7] | composite z-score [8]
17 | C=CCC(OC(C)=O)[C@@H]1[C@@H](N(Cc2ccc(-c3cccc(C(F)(F)F)c3)o2)C(=O)c2cccc3ccccc23)c2cc(OCCCO)ccc2N1C(=O)Cc1ccc(OC)cc1 (stereo not given in full) | 0.311 | -0.0798 (inactive) | -0.027 | -0.151 | 0.149 | 0.428 | 0.0827 | -0.323 | 0.0616 | -0.422
18 | COC(=O)[C@@]1(Cc2ccc(OC)cc2)[C@H]2c3cc(C(=O)N4CCCC4)n(Cc4ccc(S(C)(=O)=O)cc4)c3C[C@H]2CN1C(=O)c1ccccc1 | 1.03 | 0.602 (inactive) | 0.264 | 0.36 | 0.583 | 2.22 | -0.272 | 0.838 | -0.737 | 0.417
19 | COc1ccc(CCNC(=O)[C@@]2(Cc3ccccc3I)c3ccccc3C(=O)N(Cc3ccccc3Cl)[C@H]2c2ccc(CO)cc2)cc1 | -0.41 | 1.24 (inactive) | 0.385 | 0.111 | 0.731 | 1.34 | 0.529 | 0.576 | -0.311 | 0.555
20 | COCCOC(=O)N1C(=O)[C@@]2(c3cc(C#CC4(O)CCCCCC4)ccc31)[C@H](C(=O)N1CCN(c3ncccn3)CC1)[C@H]1C(=O)O[C@H](c3ccccc3)[C@H](c3ccccc3)N1[C@@H]2c1ccccc1OCCO | -0.22 | 0.572 (inactive) | 0.22 | -0.0826 | 0.384 | 0.506 | -0.176 | 1.26 | 0.902 | 1.13
21 | Cc1c(NC(=O)/C(C#N)=C/c2ccccc2Cl)c(=O)n(-c2ccccc2)n1C | 0.942 | -0.683 (inactive) | -0.0048 | -0.011 | 0.704 | 1.08 | 0.237 | 0.247 | 0.107 | 0.996
22 | COCCOC(=O)N1C(=O)[C@@]2(c3cc(C#CCC(C(=O)OC)C(=O)OC)ccc31)[C@H](C(=O)NC[C@H](O)c1ccccc1)[C@H]1C(=O)O[C@H](c3ccccc3)[C@H](c3ccccc3)N1[C@@H]2c1ccc(O)cc1 | 0.661 | -0.0756 (inactive) | -0.0014 | -0.0974 | 0.614 | 1.67 | 0.243 | 0.378 | -0.769 | 0.708
23 | COCCOC(=O)N1C(=O)[C@@]2(c3cc(C#CCCO)ccc31)[C@H](C(=O)N1CCCCCCC1)[C@H]1C(=O)O[C@H](c3ccccc3)[C@H](c3ccccc3)N1[C@@H]2c1ccccc1OCCO | 0.951 | 3.51 (inactive) | 1.46 | 0.662 | 0.599 | 2.89 | 0.359 | 1.32 | 1.14 | 1.09
24 | CN(C)CCCNC(=O)[C@@H]1c2ccccc2C(=O)N(C2CCCCC2)[C@H]1c1ccc(CO)cc1 | -0.706 | 0.245 (inactive) | 0.303 | -0.0891 | 0.672 | 1.38 | 0.337 | 1.29 | 1.06 | 1.08
25 | O=C(CS)NCCCCCNC(=O)[C@@H]1C[C@@H]2C(=O)N[C@@H](Cc3ccccc3)C(=O)N2[C@@H]1c1cccc(OCCO)c1 | -0.884 | -0.32 (inactive) | -0.638 | -0.446 | 0.665 | 2.7 | 0.426 | 1.34 | 0.914 | 1.13
26 | C=C(CCCC)/C(=C/C[C@H](OC(C)=O)c1ccc(OCCO)cc1)c1cc(C(=O)OC)ccc1OC | 0.891 | 0.414 (inactive) | 0.0297 | -0.0743 | 0.663 | 1.49 | 0.561 | 1.17 | -0.15 | 0.366
27 | NCCCCCNC(=O)[C@@H]1C[C@@H]2C(=O)N3CCC[C@H]3C(=O)N2[C@@H]1c1ccc(O)cc1 | 0.539 | -0.213 (inactive) | 0.0496 | 0.0214 | 0.442 | 1.19 | 0.666 | 0.776 | 0.466 | 0.893
28 | [N-]=[N+]=NCc1ccccc1[C@H]1OC(c2ccc(OCCCO)cc2)=N[C@@]1(Cc1ccccc1)C(=O)NCCN1CCOCC1 | 0.985 | 0.0851 (inactive) | 0.576 | -0.0531 | 0.696 | 2.61 | 0.961 | 1.3 | 0.104 | 1.12
29 | C=CCC(OC(C)=O)[C@@H]1[C@@H](N(Cc2ccc(-c3ccccc3)cc2)C(=O)c2ccc(C)cc2)c2cc(OCCCO)ccc2N1C(=O)Cc1ccc2ccccc2c1 (stereo not given in full) | 0.233 | -0.645 (inactive) | -0.0362 | -0.159 | -0.14 | 0.772 | -0.0769 | -0.106 | 0.248 | 0.202
30 | CC=CC(O)C1C=CC2C(=O)NC(=O)C2N1Nc1ccccn1 (stereo not given) | 0.456 | 0.289 (inactive) | -0.0362 | -0.112 | 0.463 | 0.717 | 0.654 | 0.463 | 1.04 | 0.855
31 | COc1ccc([Si](C)(C)[C@@H]2[C@@H](CCn3cc([C@H](O)c4ccccc4)nn3)O[C@]3(C(=O)N(c4ccccc4)c4ccccc43)[C@H]2C)cc1 | -0.591 | -0.424 (inactive) | -0.145 | -0.131 | 0.0028 | 0.233 | -0.232 | 0.548 | -0.063 | 0.503
